Experimental data from PubChem BioAssay (NCATS).
Inconclusive results are not listed. Unmarked numbers belong to inactive results. Active and inactive are the calls of the source. Calls follow the shape of the dose curve; as a rule, active = well fitted cell-killing curve with a large enough effect; inconclusive = small, poorly fitted or top-dose-only effect, or effect the other way; inactive = flat fitted curve, though single readings scatter.

Each molecule was assayed on PA-1 (assay: Primary qHTS to identify gynecologic anti-cancer compounds using libraries of approved drugs and bioactive compounds (AID 1345084; also: nearly all actives have a fitted effect of over 55% in size)). Conditions: Gynecologic cancer cell panel viability, ATPlite luminescence, 48 h; series mostly up to 57.5 µM; activity change, negative = cytotoxicity: at the top concentration.
Procedure, shortened: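 Five-point cytotoxicity, 48 h drug exposure at 37 C, 5% CO2, on cells seeded 16 h beforehand. ATP content read by ATPlite luminescence.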
% is scaled to controls: 0 for no effect and ±100 for the full control effect; potency is read from the fitted curve at half-maximal effect.

Structure (SMILES)	activity change, negative = cytotoxicity	Potency
CC(=O)OC1CC(O)C(C)(C)C2CC(OC(C)=O)C3(C)C(CCC4(C)C(c5ccoc5)C(=O)C5OC543)C12C (centres undefined)	6.35% [at 25.3 µM]	–
COc1cc(C(=O)O[C@H]2[C@@H]3C=CO[C@@H](O[C@@H]4O[C@H](CO)[C@@H](O)[C@H](O)[C@H]4O)[C@@H]3[C@@]3(CO)O[C@@H]23)ccc1O	-5.78% [at 25.3 µM]	–
CCOc1ccccc1-n1c(C(C)N2CCN(C(=O)COc3ccc(Cl)cc3)CC2)nc2ccccc2c1=O (centres undefined)	-18.1%	–
COc1c(C(C)C)cc2c(c1O)[C@@]1(C(=O)O)CCCC(C)(C)C1CC2 (some centres undefined)	10.7% [at 38.5 µM]	–
CCc1[nH]c2ccc(OC)cc2c1CCN(C)C	0.0366%	–
COC(=O)C1(C)CCC(=O)C2(C)c3c(O)cc(C(C)C)cc3C(O)C(OC(C)=O)C12 (centres undefined)	0.62% [at 25.3 µM]	–
CN1[C@H]2C[C@H](OC(=O)[C@H](CO)c3ccccc3)C[C@@H]1[C@@H](O)C2	-14.9%	–
CC(C)(O)[C@H]1O[C@H]2CC[C@@]3(C)[C@@](O)(CC[C@H]4Cc5c([nH]c6ccccc56)[C@@]43C)C2=CC1=O	4.62% [at 25.3 µM]	–
CC1C/C=C/C(O)C(O)CC/C=C/c2cc(O)cc(O)c2C(=O)O1 (centres undefined)	-6.8% [at 38.5 µM]	–
COC1CC(OC2CCC3(C)C(=CCC4C3CCC3(C)C(C(C)OC5OC(COC6OC(CO)C(O)C(O)C6O)C(O)C(O)C5O)CCC43O)C2)OC(C)C1OC1OC(C)C(O)C(OC)C1O (centres undefined)	2.38% [at 11.6 µM]	–
C1=C2CCCN[C@H]2[C@@H]2C[C@H]1[C@H]1CCCCN1C2	6.22%	–
C[C@H]1O[C@@H](O[C@H]2C[C@@H](O)[C@]3(CO)C4C(CC[C@]3(O)C2)[C@@]2(O)CC[C@H](C3=CC(=O)OC3)[C@@]2(C)C[C@H]4O)[C@@H](O)[C@@H](O)[C@H]1O (some centres undefined)	–	562 nM (active)
CCN1C[C@]2(OC(=O)c3ccccc3NC(C)=O)CC[C@H](OC)[C@@]34[C@@H]2C[C@@H]([C@@H]13)[C@@]1(O)C[C@H](OC)[C@H]2C[C@@H]4[C@]1(O)[C@H]2OC	3.24%	–
COCC1OC(=O)c2coc3c2C1(C)C1=C(C3=O)C2CCC(=O)C2(C)CC1O (centres undefined)	-2.4% [at 38.5 µM]	–
Oc1ccc2c3c1O[C@H]1[C@H](N(CCCl)CCCl)CC[C@@]4(O)[C@@H](C2)N(CC2CC2)CC[C@]314	6.51% [at 11.6 µM]	–
COC(=O)C1(C)CCC(O)C2(C)c3c(O)cc(C(C)C)cc3C(O)C(OC(C)=O)C12 (centres undefined)	0.242% [at 25.3 µM]	–
CC(C)=C1CC[C@]23CO[C@H](C2)[C@@](O)(C(=O)O)CCC13 (some centres undefined)	-1.22%	–
COC(=O)N1CCN(C(=O)Cc2ccc(Cl)c(Cl)c2)[C@@H](CN2CCCC2)C1	3.27%	–
COC1CC(OC2CCC3(C=O)C(CCC4C3CCC3(C)C(C5=CC(=O)OC5)CCC43O)C2)OC(C)C1OC1OC(CO)C(O)C(O)C1O (centres undefined)	–	501 nM (active)
CCCCCOc1cc2c(cc1-c1cc(/C=C/C(=O)O)ccc1O)C(C)(C)CCC2(C)C	10.8%	–
CC(=O)OC12C(O)C(C)C3(O)C4C=C(C)C(=O)C4CC(CO)=CC3C1C2(C)C (centres undefined)	13.7% [at 25.3 µM]	–
CN1CCC[C@@H]1Cc1c[nH]c2ccc(Nc3ncccc3[N+](=O)[O-])cc12	-2.18%	–
CN(C)CCc1c[nH]c2ccc(CN3CCN(C)S3(=O)=O)cc12	1.12%	–
CN1C(=O)c2ccccc2NC(=O)C1Cc1ccccc1 (centres undefined)	3.27%	–
C/C=C(\C)C(=O)OC1CC2C(C)(C)OC(=O)CC(OC(C)=O)C2(C)C2CC(OC(=O)C(C)C)C3(C)C(c4ccoc4)CC4OC43C12C (centres undefined)	-0.611% [at 25.3 µM]	–
C[C@]12CC[C@H]3[C@@H]([C@H](O)CC4=CC(=O)CC[C@@]43C)[C@@H]1CC[C@@H]2O	-0.364%	–
COc1ccccc1CN[C@H]1C2CCN(CC2)[C@H]1C(c1ccccc1)c1ccccc1	6.81%	–
C=C1[C@@H]2CC[C@@]3(C)[C@H](c4ccoc4)OC(=O)C[C@]13O[C@H]1CC(=O)C(C)(C)[C@H](C(OC(C)=O)C(=O)OC)[C@]12C (some centres undefined)	10.7% [at 25.3 µM]	–
C=CC(C)(O)CC/C=C(\C)C(=O)O[C@H]1[C@H](O)[C@@H](CO)O[C@@H](OC(=O)[C@]23CCC(C)(C)CC2C2=CCC4[C@@]5(C)CC[C@H](O[C@@H]6O[C@H](CO[C@@H]7OC[C@H](O)[C@H](O)[C@H]7O[C@@H]7OC[C@@H](O)[C@H](O)[C@H]7O)[C@@H](O)[C@H](O)[C@H]6O)C(C)(C)C5CC[C@@]4(C)[C@]2(C)CC3)[C@@H]1OC1OC(C)C(O[C@@H]2OC[C@@H](O)[C@H](O[C@@H]3OC[C@@H](O)[C@H](O)[C@H]3O)[C@H]2O)C(O)C1O (some centres undefined)	3.75% [at 6.55 µM]	–
